According to PubChem BioAssay AID1159580 (chemical genetic matrix, 2015):
The campaign covered roughly 5,500 compounds. About 2,000 (36%) were called active. Inconclusive results (about 18%) are left out. Rule as the data show it: active = normalized growth mostly below about 0.91 (no sharp cut-off); inconclusive = no clear call, values can overlap the other calls; inactive = mostly above about 0.92. The list shows a part of the results.

Assay: chemical genetic growth profiling, strain panel (AID 1159580);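 also: tested at 20 µM; growth read once vehicle control cultures reached saturation at 30 °C; 1 = growth at the plate median or of vehicle wells; lower values mean less growth of the strain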
Conditions: growth OD

Measured: normalized growth

CN(C)CCN(Cc1ccccc1)c1ccccn1
inactive: S. cerevisiae deletion strains, locus YJR075W, strain HOC1, stronger effect = lower value 1.01 | S. cerevisiae deletion strains, locus YKL009W, strain mrt4, stronger effect = lower value 0.993 | S. cerevisiae deletion strains, locus YKL068W, stronger effect = lower value 0.969 | S. cerevisiae deletion strains, locus YKL085W, strain MDH1 (second series), stronger effect = lower value 0.978 | S. cerevisiae deletion strains, locus YKL085W, strain MDH1, stronger effect = lower value 0.978 | S. cerevisiae deletion strains, locus YKL160W, strain elf1, stronger effect = lower value 1.03 | S. cerevisiae deletion strains, locus YKL190W, strain CNB1, stronger effect = lower value 0.983 | S. cerevisiae deletion strains, locus YKR001C, strain vps1, stronger effect = lower value 0.994 | S. cerevisiae deletion strains, locus YKR026C, strain gcn3, stronger effect = lower value 1 | S. cerevisiae deletion strains, locus YKR091W, strain srl3, stronger effect = lower value 1.01 | S. cerevisiae deletion strains, locus YLL001W, strain dnm1, stronger effect = lower value 1.04 | S. cerevisiae deletion strains, locus YLL026W, stronger effect = lower value 1.02 | S. cerevisiae deletion strains, locus YLL041C, strain sdh2, stronger effect = lower value 1.01 | S. cerevisiae deletion strains, locus YLR027C, strain aat2, stronger effect = lower value 1.01 | S. cerevisiae deletion strains, locus YLR039C, strain RIC1, stronger effect = lower value 0.966 | S. cerevisiae deletion strains, locus YLR058C, strain SHM2, stronger effect = lower value 0.999 | S. cerevisiae deletion strains, locus YLR102C, strain apc9, stronger effect = lower value 0.986 | S. cerevisiae deletion strains, locus YLR113W, strain HOG1, stronger effect = lower value 0.909 | S. cerevisiae deletion strains, locus YLR221C, strain rsa3, stronger effect = lower value 0.988 | S. cerevisiae deletion strains, locus YLR258W, strain gsy2, stronger effect = lower value 1.01 | S. cerevisiae deletion strains, locus YLR262C, strain YPT6 (second series), stronger effect = lower value 1.02 | S. cerevisiae deletion strains, locus YLR262C, strain YPT6, stronger effect = lower value 1.01 | S. cerevisiae deletion strains, locus YLR268W, strain sec22, stronger effect = lower value 0.985 | S. cerevisiae deletion strains, locus YLR320W, strain mms22, stronger effect = lower value 1.01 | S. cerevisiae deletion strains, locus YLR330W, strain CHS5, stronger effect = lower value 0.999 | S. cerevisiae deletion strains, locus YLR342W, strain FKS1 (second series), stronger effect = lower value 1.04 | S. cerevisiae deletion strains, locus YLR342W, strain FKS1, stronger effect = lower value 1.02 | S. cerevisiae deletion strains, locus YLR357W, strain rsc2, stronger effect = lower value 1.03 | S. cerevisiae deletion strains, locus YLR370C, strain arc18, stronger effect = lower value 1.03 | S. cerevisiae deletion strains, locus YLR371W, strain rom2, stronger effect = lower value 0.976 | S. cerevisiae deletion strains, locus YLR384C, strain iki3, stronger effect = lower value 1.01 | S. cerevisiae deletion strains, locus YLR418C, strain cdc73, stronger effect = lower value 1.02 | S. cerevisiae deletion strains, locus YML016C, strain PPZ1, stronger effect = lower value 1.01 | S. cerevisiae deletion strains, locus YML032C, strain rad52, stronger effect = lower value 0.978 | S. cerevisiae deletion strains, locus YML120C, strain ndi1, stronger effect = lower value 1.02 | S. cerevisiae deletion strains, locus YML124C, strain tub3, stronger effect = lower value 0.988 | S. cerevisiae deletion strains, locus YMR058W, strain fet3, stronger effect = lower value 1.02 | S. cerevisiae deletion strains, locus YMR078C, strain ctf18, stronger effect = lower value 0.988 | S. cerevisiae deletion strains, locus YMR125W, strain sto1, stronger effect = lower value 1.02 | S. cerevisiae deletion strains, locus YMR129W, stronger effect = lower value 1 | S. cerevisiae deletion strains, locus YMR205C, strain PFK2, stronger effect = lower value 1.04 | S. cerevisiae deletion strains, locus YMR223W, strain ubp8, stronger effect = lower value 1.02 | S. cerevisiae deletion strains, locus YMR231W, strain pep5, stronger effect = lower value 1 | S. cerevisiae deletion strains, locus YMR263W, strain SAP30, stronger effect = lower value 0.976 | S. cerevisiae deletion strains, locus YMR307W, strain GAS1, stronger effect = lower value 1.06 | S. cerevisiae deletion strains, locus YNL067W, strain RPL9B, stronger effect = lower value 0.985 | S. cerevisiae deletion strains, locus YNL071W, strain lat1, stronger effect = lower value 1.01 | S. cerevisiae deletion strains, locus YNL128W, strain TEP1, stronger effect = lower value 0.987 | S. cerevisiae deletion strains, locus YNL153C, strain GIM3, stronger effect = lower value 0.995 | S. cerevisiae deletion strains, locus YNL183C, strain NPR1, stronger effect = lower value 0.942 | S. cerevisiae deletion strains, locus YNL209W, strain ssb2, stronger effect = lower value 1 | S. cerevisiae deletion strains, locus YNL233W, strain BNI4, stronger effect = lower value 1.01 | S. cerevisiae deletion strains, locus YNL248C, strain rpa49, stronger effect = lower value 1 | S. cerevisiae deletion strains, locus YNL250W, strain rad50, stronger effect = lower value 0.96 | S. cerevisiae deletion strains, locus YNL271C, strain bni1, stronger effect = lower value 0.953 | S. cerevisiae deletion strains, locus YNL298W, strain CLA4, stronger effect = lower value 0.994 | S. cerevisiae deletion strains, locus YNL307C, strain MCK1, stronger effect = lower value 0.989 | S. cerevisiae deletion strains, locus YNL322C, strain KRE1 (second series), stronger effect = lower value 1.02 | S. cerevisiae deletion strains, locus YNL322C, strain KRE1, stronger effect = lower value 0.987 | S. cerevisiae deletion strains, locus YNR049C, strain mso1, stronger effect = lower value 1.02 | S. cerevisiae deletion strains, locus YNR052C, strain pop2, stronger effect = lower value 0.986 | S. cerevisiae deletion strains, locus YOL006C, strain TOP1, stronger effect = lower value 1 | S. cerevisiae deletion strains, locus YOL012C, strain htz1 1.43 | S. cerevisiae deletion strains, locus YOL147C, strain pex11, stronger effect = lower value 0.978 | S. cerevisiae deletion strains, locus YOR001W, strain rrp6, stronger effect = lower value 1.04 | S. cerevisiae deletion strains, locus YOR061W, strain CKA2, stronger effect = lower value 0.996 | S. cerevisiae deletion strains, locus YOR069W, strain VPS5, stronger effect = lower value 1 | S. cerevisiae deletion strains, locus YOR070C, strain gyp1, stronger effect = lower value 0.999 | S. cerevisiae deletion strains, locus YOR080W, strain dia2, stronger effect = lower value 1.02 | S. cerevisiae deletion strains, locus YOR083W, strain WHI5, stronger effect = lower value 1.01 | S. cerevisiae deletion strains, locus YOR106W, strain vam3, stronger effect = lower value 1.05 | S. cerevisiae deletion strains, locus YOR136W, strain idh2, stronger effect = lower value 0.997 | S. cerevisiae deletion strains, locus YOR144C, strain elg1, stronger effect = lower value 0.98 | S. cerevisiae deletion strains, locus YOR184W, strain ser1, stronger effect = lower value 1 | S. cerevisiae deletion strains, locus YOR231W, strain MKK1, stronger effect = lower value 0.959 | S. cerevisiae deletion strains, locus YOR265W, strain rbl2, stronger effect = lower value 1 | S. cerevisiae deletion strains, locus YOR270C, strain vph1, stronger effect = lower value 1.02 | S. cerevisiae deletion strains, locus YOR290C, strain snf2, stronger effect = lower value 0.985 | S. cerevisiae deletion strains, locus YOR316C, strain cot1, stronger effect = lower value 0.991 | S. cerevisiae deletion strains, locus YPL051W, strain arl3, stronger effect = lower value 1.02 | S. cerevisiae deletion strains, locus YPL055C, strain LGE1, stronger effect = lower value 1.04 | S. cerevisiae deletion strains, locus YPL078C, strain atp4, stronger effect = lower value 1.04 | S. cerevisiae deletion strains, locus YPL106C, strain sse1, stronger effect = lower value 1.02 | S. cerevisiae deletion strains, locus YPL240C, strain hsp82, stronger effect = lower value 1.01 | S. cerevisiae deletion strains, locus YPL241C, strain CIN2, stronger effect = lower value 0.992 | S. cerevisiae deletion strains, locus YPL256C, strain CLN2, stronger effect = lower value 0.974 | S. cerevisiae deletion strains, locus YPR119W, strain clb2, stronger effect = lower value 0.988 | S. cerevisiae deletion strains, locus YPR141C, strain kar3, stronger effect = lower value 0.965 | S. cerevisiae deletion strains, locus YPR163C, strain tif3, stronger effect = lower value 0.982 | S. cerevisiae deletion strains, locus YPR167C, strain met16, stronger effect = lower value 0.973 | S. cerevisiae deletion strains, strain wtn01, stronger effect = lower value 0.989 | S. cerevisiae strains, strain wild type, stronger effect = lower value 0.999
